PLC-gamma1 inh – blocks human PLC-gamma1 enzyme activity. 370,000 tested, 0.84% active. inhibition, % at 12.2 µM. P19174. purified PLC-gamma1, fluorogenic substrate, fluorescence; in the data active = inhibition above about 9.5%
PLC-beta3 inh – PLC-beta3 (human) inhibition, primary screen | 370,000 tested, 0.18% active | Purified PLC-beta3, fluorogenic substrate, fluorescence | Q01970 | inhibition, % at 12.2 µM | AID 720704; in the data active = inhibition above about 11%;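 also: 0% = median of compound wells on plate and 100% = full blocker control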
sPLA2-III inh – Blocks human group III sPLA2 activity | 370,000 tested, 0.56% active | inhibition, % at 12.2 µM | QFRET BODIPY PC-A2 liposome hydrolysis, fluorescence;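 active = inhibition above mean plus 3 SD of compounds lying within the high and low control bounds, cut at about 19% in these data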;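 also: 0% = median of test compound wells and 100% = no enzyme DMSO wells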
Yeast superoxide – lowers age-related superoxide in aged yeast cells; S. cerevisiae aged cells, superoxide DHE fluorescence; stronger effect = lower value; superoxide response (% of plate mean), % at 10 µM; 330,000 tested, 0.18% active; AID 2690;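 active = superoxide response under a set limit, about three screen SD below normal, cut at about 65% in these data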;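 also: yeast aged for seven days with compound at 30 °C before DHE staining; 100% = average MFI of all compound-treated wells on the plate with controls excluded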
AHR activator – human AHR activation; P35869; AHR-responsive luciferase reporter cells, luminescence; activation, % at 5 µM; 320,000 tested, 2.5% active; AID 2796; in the data active = activation above about 47%;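 also: 0% = vehicle wells and 100% = reference agonist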
HIF act – HIF pathway transcriptional activation | U2OS HRE-luciferase reporter, luminescence; normalized: DMSO 0%, desferrioxamine 100% | activation, % at 7.5 µM (by protocol) | 300,000 tested, 0.32% active;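 active = mean activation of at least 10% of the iron chelator positive control signal, with at least half of replicates also reaching 10%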
sPLA2 confirm – human GIII-sPLA2 inhibition, confirmation | shares compounds with sPLA2-III inh | recombinant hGIII-sPLA2, BODIPY PC-A2 QFRET fluorescence | inhibition, % at 12.2 µM | 2,000 tested, 34% active | AID 743280;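 active = mean inhibition across triplicates above the hit cutoff set in the earlier primary screen, cut at about 19% in these data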;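 also: 0% = enzyme with DMSO and 100% = DMSO wells lacking enzyme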
535nm interf – 535nm fluorescence interference, HGIII-sPLA2 counter-screen. shares compounds with sPLA2-III inh. BODIPY FL product fluorescence interference, QFRET. inhibition, % at 12.2 µM. 2,000 tested, 8.5% active. AID 743282;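 active = average inhibition above the solvent-only control mean plus 3 SD, cut at about 6% in these data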;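 also: 0% = DMSO with substrate plus product and 100% = DMSO with substrate alone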
BODIPY interf DR – counter-screen for HGIII-sPLA2 inhibitors: 535nm fluorescence interference, dose response | shares compounds with sPLA2-III inh | BODIPY FL product fluorescence interference, cell-free | IC50, µM | 240 tested, under 10 active | AID 743455;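 active = IC50 at or below 10 µM; inactive = IC50 above 10 µM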
The depositor's hits bear a star; i = inactive; / = no result shown. Most compounds without a hit are left out; they make up all but 3.9% or so of the library.

SMILES	PLC-gamma1 inh	PLC-beta3 inh	sPLA2-III inh	Yeast superoxide	AHR activator	HIF act	sPLA2 confirm	535nm interf	others
Cc1ccc(NC(=O)CSCC(=O)Nc2cc(Cl)ccc2N2CCOCC2)cc1	2	-13	-30	104	3	0	/	/
Cc1ccc(-n2nc3c(c2NC(=O)C(C)C)CS(=O)(=O)C3)c(C)c1	5	-3	0	95	4	1	/	/
Cc1nc(CCNC(=O)C2CCC(=O)N(Cc3ccc(Cl)cc3)C2)sc1C (stereo not given)	2	-9	9	/	/	-1	/	/
O=C(CNC(=O)c1ccccc1)NCC(=O)OCC(=O)c1ccc(F)cc1	2	3	3	88	-3	0	/	/
Cc1ccc(/C=N/NC(=O)c2ccc3nc[nH]c3c2)o1	1	-8	21*	106	1	0	2	-2
COc1cc(NC(=O)c2ccccc2)cc(OC)c1	0	1	-1	104	46	5	/	/
C/C(=N\NC(=O)c1ccc(N(C)C)cc1)c1ccc(C)c(C)c1	-25	-38	31*	92	15	2	6	-2
Cc1ccc(C)c(NC(=O)c2cc(-c3ccccc3O)n[nH]2)c1	0	-6	-27	97	/	4	/	/
COc1ccc(S[C@]2(C(=O)N3CCN(C(C)=O)CC3)CC(=O)N[C@@H]2c2ccc(OC)cc2)cc1	-1	0	1	/	/	/	/	/
O=c1c(-c2ccco2)nc2ccccc2n1C(c1ccccn1)c1nc2ccccc2[nH]1 (stereo not given)	-68	-97	23*	/	/	/	5	-1
O=C1Cc2cc(NS(=O)(=O)c3ccc([N+](=O)[O-])cc3)cc3c2N1CCC3	1	-5	2	94	5	3	/	/
O=C(NNC(=S)Nc1ccc(F)cc1)C1CC1c1ccc(Cl)cc1 (stereo not given)	3	-34	20*	109	1	0	35*	0	BODIPY interf DR=>122
CCOc1ccc(-n2c(SCC(=O)c3ccc4ccccc4c3)nnc2-c2ccc(OC)cc2)cc1	1	1	7	/	/	/	/	/
CCOc1cccc(C2NC(=S)NC(C)=C2C(=O)Nc2ccccc2)c1 (stereo not given)	2	0	24*	113	1	1	16	-2
CCOc1ccc(-n2c(N)c(-c3nc4ccccc4[nH]3)sc2=S)cc1	-24	-35	20*	114	72*	1	33*	2	BODIPY interf DR=>122
C[C@H]1[C@H](N(C)C)CC[C@@]23CCCN2C(=O)CCC[C@@H]13	2	1	-1	/	/	/	/	/
O=C(O)CCC(=O)NNC(=O)c1cccc(Cl)c1	-2	-2	16	66	3	0	/	/
Cc1cccc2c1N(CCCOc1ccccc1)C(=O)C2=O	2	2	21*	110	-4	0	18	-4
C[C@@H]1ON(C)[C@H]2C[C@H]3c4cc(N5CCN(C)CC5)ccc4CCN3C[C@@H]12	-2	0	0	/	/	/	/	/
OC[C@@H]1CN(Cc2ccc3c(c2)OCO3)C[C@H](n2cnc3c(N4CCN(c5ccccc5)CC4)ncnc32)O1	1	4	-16	/	/	/	/	/
COc1ccc(NC(=S)NNC(=O)C2CC2c2ccc(C)cc2)cc1 (stereo not given)	1	6	21*	108	3	0	22*	-1
S=c1[nH]nc(COc2ccccc2)n1-c1ccc(Cl)cc1	3	-7	22*	/	/	/	33*	-1	BODIPY interf DR=>122
Nn1c(SCC(=O)Nc2cccc3ccccc23)nnc1-c1cc(-c2ccccc2)n[nH]1	0	2	2	/	/	/	/	/
Cc1cccc(NC(=O)c2ccc(C)c(S(=O)(=O)N3CCOCC3)c2)n1	5	-5	-1	/	/	/	/	/
O=C(NNC(=S)NC(=O)c1ccccc1[N+](=O)[O-])c1ccccc1Cl	4	-1	36*	91	1	-19	31*	-1	BODIPY interf DR=>122
SMILES	PLC-gamma1 inh	PLC-beta3 inh	sPLA2-III inh	Yeast superoxide	AHR activator	HIF act	sPLA2 confirm	535nm interf	others
COc1ccc(-c2n[nH]c(=S)nc2-c2ccc(OC)cc2)cc1	-1	-7	19*	116	-1	-1	26*	5
Cc1ccccc1CN1CCN(S(C)(=O)=O)CC1	0	5	6	95	0	0	/	/
CCCCCC(=O)NNC(=S)NC(=O)c1ccccc1[N+](=O)[O-]	-2	-3	21*	113	2	0	33*	-2	BODIPY interf DR=>122
CCCCCCCCNC(=O)c1cccnc1SCC(=O)Nc1ccc(OC)cc1OC	2	-2	22*	97	0	0	-9	-41
O=C1NC[C@H](CCCCN2C[C@H](Cc3ccccc3)N(CCC3CCCCC3)C(=O)C2=O)N(Cc2ccccc2)C1=O	4	6	0	/	/	/	/	/
Cc1noc(C)c1COC(=O)c1cc2c3ccccc3n(C)c2s1	-55	-70	-22	94	30	/	/	/
COC(=O)C1=C(C)Nc2ncnn2C1c1ccccn1 (stereo not given)	1	4	0	87	-4	0	/	/
COc1ccc(-n2c(COc3ccccc3)n[nH]c2=S)cc1	5	-10	21*	101	0	-6	23*	2
COCCN1C[C@@H](CO)O[C@@H](n2cnc3c(N4CCCC4)ncnc32)C1	2	0	20*	/	/	/	1	-2
CCOC(=O)NN1C(=O)c2ccccc2NC1c1ccccc1 (stereo not given)	i	i	30*	89	-1	0	1	-7
COc1cccc(C2c3c(ncn(-c4ccccc4)c3=N)Oc3ccc4ccccc4c32)c1OC (stereo not given)	0	2	-1	/	/	/	/	/
O=C(NCCc1ccncc1)Nc1ccc(F)cc1	-2	-7	20*	86	17	0	4	-8
[C-]#[N+][C@]12C(=O)[C@H](C=C(Cl)[C@@]1(C)C=C)C(C)(C)[C@H]1C(=O)N(C)c3cccc2c31	0	-4	31*	/	/	/	21*	-13
Cc1nc2ccc(C(=O)N3CCN(C(=O)OCc4ccccc4)CC3)cc2n1C1CCCC1	2	-4	3	/	/	/	/	/
NC(=O)c1ccc(-c2ccc(N3C(c4ccsc4)=Cc4ccc(F)cc4C3CC(=O)c3ccco3)cc2)cc1 (stereo not given)	-110	-147	26*	/	/	/	14	4
COc1ccc2nc(/N=C\N(C)C)sc2c1	-1	1	1	96	36	2	/	/
CCOc1ccc(S(=O)(=O)N2CCC(C(=O)NCc3ccncc3)CC2)cc1C	0	-9	-2	115	-1	0	/	/

Screening data (PubChem)
